# Results taken from paper PMC11006913.
# Numbering of substitutions follows the chain as printed.
# Experiments:
# Test in all cases: PBM; 200 nM protein, PBS
# Conditions in all cases: dsDNA, one strand shown
# HOXA4 [1] = target: HOXA4 (Homo sapiens, UniProt Q00056 201-287, W262R)
# HOXA2 [2] = target: HOXA2 (Homo sapiens, UniProt O43364 129-215, R185T)
# HOXA4 [3] = target: HOXA4 (Homo sapiens, UniProt Q00056 201-287, R217L)
# HOXA2 [4] = target: HOXA2 (Homo sapiens, UniProt O43364 129-215, R185K)
# HOXA4 [5] = target: HOXA4 (Homo sapiens, UniProt Q00056 201-287)
# HOXA4 [6] = target: HOXA4 (Homo sapiens, UniProt Q00056 201-287, W262F)
# VENTX [7] = target: T1, VENTX (Homo sapiens, UniProt O95231 78-163, R121Q)
# T1 sequence: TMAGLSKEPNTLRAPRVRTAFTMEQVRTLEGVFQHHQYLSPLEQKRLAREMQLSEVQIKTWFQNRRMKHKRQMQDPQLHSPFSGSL
# HOXA7 [8] = target: HOXA7 (Homo sapiens, UniProt P31268 116-202)
# VENTX [9] = target: T2, VENTX (Homo sapiens, UniProt O95231 78-163, Y115F)
# T2 sequence: T1 sequence with Y38F, Q44R
# HOXA7 [10] = target: HOXA7 (Homo sapiens, UniProt P31268 116-202, W177C)
# PRRX1 [11] = target: PRRX1 (Homo sapiens, UniProt P54821 80-166, F113S)
# HOXB6 = HOXB6 (Homo sapiens, UniProt P17509 132-218, K202E)
# MSX2 [12] = target: MSX2 (Homo sapiens, UniProt P35548 130-214)
# MSX2 [13] = target: MSX2 (Homo sapiens, UniProt P35548 130-214, F161Y)
# PRRX1 [14] = target: PRRX1 (Homo sapiens, UniProt P54821 80-166)
# VAX1 [15] = target: VAX1 (Homo sapiens, UniProt Q5SQQ9 86-172, T142I)
# VAX1 [16] = target: VAX1 (Homo sapiens, UniProt Q5SQQ9 86-172, K157R)
# PAX4 = target: T3, PAX4 (Homo sapiens, UniProt O43316 9-242, R200Q)
# T3 sequence: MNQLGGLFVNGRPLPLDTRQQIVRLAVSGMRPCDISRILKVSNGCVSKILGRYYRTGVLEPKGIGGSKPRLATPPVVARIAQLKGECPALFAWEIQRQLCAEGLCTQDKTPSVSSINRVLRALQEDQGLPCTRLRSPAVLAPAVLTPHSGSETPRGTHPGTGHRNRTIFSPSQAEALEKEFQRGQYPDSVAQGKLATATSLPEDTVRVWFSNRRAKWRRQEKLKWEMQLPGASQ
# HOXB6, sequence (P17509 132-218 K202E): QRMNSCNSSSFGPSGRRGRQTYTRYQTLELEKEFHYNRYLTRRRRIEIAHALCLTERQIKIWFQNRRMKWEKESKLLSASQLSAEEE
# HOXA2 (Homo sapiens, UniProt O43364 129-215, R185K), sequence (O43364 129-215 R185K): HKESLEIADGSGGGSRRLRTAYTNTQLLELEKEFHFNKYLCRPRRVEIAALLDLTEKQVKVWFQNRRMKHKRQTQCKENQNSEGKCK
# HOXA4 (Homo sapiens, UniProt Q00056 201-287, W262R), sequence (Q00056 201-287 W262R): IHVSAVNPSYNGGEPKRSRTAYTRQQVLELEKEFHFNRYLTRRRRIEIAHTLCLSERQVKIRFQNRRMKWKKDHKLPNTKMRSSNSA
# HOXA4 (Homo sapiens, UniProt Q00056 201-287, W262F), sequence (Q00056 201-287 W262F): as the sequence (Q00056 201-287 W262R) above, with R62F counted along it
# HOXA7 (Homo sapiens, UniProt P31268 116-202, W177C), sequence (P31268 116-202 W177C): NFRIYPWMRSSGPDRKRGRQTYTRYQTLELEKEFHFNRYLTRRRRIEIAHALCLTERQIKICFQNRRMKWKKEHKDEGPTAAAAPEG
# HOXA4 (Homo sapiens, UniProt Q00056 201-287), sequence (Q00056 201-287): as the sequence (Q00056 201-287 W262R) above, with R62W counted along it
# HOXA4 (Homo sapiens, UniProt Q00056 201-287, R217L), sequence (Q00056 201-287 R217L): as the sequence (Q00056 201-287 W262R) above, with R17L, R62W counted along it
# HOXA7 (Homo sapiens, UniProt P31268 116-202), sequence (P31268 116-202): as the sequence (P31268 116-202 W177C) above, with C62W counted along it
# HOXA2 (Homo sapiens, UniProt O43364 129-215, R185T), sequence (O43364 129-215 R185T): as the sequence (O43364 129-215 R185K) above, with K57T counted along it
# PRRX1 (Homo sapiens, UniProt P54821 80-166), sequence (P54821 80-166): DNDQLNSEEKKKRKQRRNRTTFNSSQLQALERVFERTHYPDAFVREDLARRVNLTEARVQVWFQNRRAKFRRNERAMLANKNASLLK
# MSX2 (Homo sapiens, UniProt P35548 130-214, F161Y), sequence (P35548 130-214 F161Y): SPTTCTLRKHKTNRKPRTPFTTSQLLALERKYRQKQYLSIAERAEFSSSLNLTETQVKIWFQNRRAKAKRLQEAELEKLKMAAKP
# MSX2 (Homo sapiens, UniProt P35548 130-214), sequence (P35548 130-214): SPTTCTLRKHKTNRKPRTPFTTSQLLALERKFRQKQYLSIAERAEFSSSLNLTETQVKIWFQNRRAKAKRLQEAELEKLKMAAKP
# VAX1 (Homo sapiens, UniProt Q5SQQ9 86-172, T142I), sequence (Q5SQQ9 86-172 T142I): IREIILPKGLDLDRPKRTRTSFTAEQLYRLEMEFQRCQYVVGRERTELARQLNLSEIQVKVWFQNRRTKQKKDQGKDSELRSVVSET
# VAX1 (Homo sapiens, UniProt Q5SQQ9 86-172, K157R), sequence (Q5SQQ9 86-172 K157R): as the sequence (Q5SQQ9 86-172 T142I) above, with I57T, K72R counted along it
# PRRX1 (Homo sapiens, UniProt P54821 80-166, F113S), sequence (P54821 80-166 F113S): as the sequence (P54821 80-166) above, with F34S counted along it
sequence,measurement,setting,value
GCAGGCGC,binding signal,HOXA4 [1],"9.8 upbm affinity estimate (log intensity, higher = more binding, comparable within an allelic series)"
same,binding signal,HOXA2 [2],"6.79 upbm affinity estimate (log intensity, higher = more binding, comparable within an allelic series)"
same,binding signal,HOXA4 [3],"9.64 upbm affinity estimate (log intensity, higher = more binding, comparable within an allelic series)"
same,binding signal,HOXA2 [4],"10 upbm affinity estimate (log intensity, higher = more binding, comparable within an allelic series)"
same,binding signal,HOXA4 [5],"9.74 upbm affinity estimate (log intensity, higher = more binding, comparable within an allelic series)"
same,binding signal,HOXA4 [6],"9.73 upbm affinity estimate (log intensity, higher = more binding, comparable within an allelic series)"
AGGGTCCC,binding signal,HOXA4 [1],"9.9 upbm affinity estimate (log intensity, higher = more binding, comparable within an allelic series)"
same,binding signal,HOXA4 [3],"9.79 upbm affinity estimate (log intensity, higher = more binding, comparable within an allelic series)"
same,binding signal,HOXA4 [5],"9.74 upbm affinity estimate (log intensity, higher = more binding, comparable within an allelic series)"
same,binding signal,HOXA4 [6],"9.78 upbm affinity estimate (log intensity, higher = more binding, comparable within an allelic series)"
CCTAGCTC,binding signal,VENTX [7],"8.35 upbm affinity estimate (log intensity, higher = more binding, comparable within an allelic series)"
same,binding signal,HOXA4 [1],"9.86 upbm affinity estimate (log intensity, higher = more binding, comparable within an allelic series)"
same,binding signal,HOXA7 [8],"8.59 upbm affinity estimate (log intensity, higher = more binding, comparable within an allelic series)"
same,binding signal,VENTX [9],"8.28 upbm affinity estimate (log intensity, higher = more binding, comparable within an allelic series)"
same,binding signal,HOXA4 [3],"9.83 upbm affinity estimate (log intensity, higher = more binding, comparable within an allelic series)"
same,binding signal,HOXA4 [5],"9.82 upbm affinity estimate (log intensity, higher = more binding, comparable within an allelic series)"
same,binding signal,HOXA7 [10],"8.42 upbm affinity estimate (log intensity, higher = more binding, comparable within an allelic series)"
same,binding signal,HOXA4 [6],"9.87 upbm affinity estimate (log intensity, higher = more binding, comparable within an allelic series)"
ACAATTAT,binding signal,PRRX1 [11],"11.2 upbm affinity estimate (log intensity, higher = more binding, comparable within an allelic series)"
same,binding signal,HOXB6,"9.99 upbm affinity estimate (log intensity, higher = more binding, comparable within an allelic series)"
same,binding signal,MSX2 [12],"13.8 upbm affinity estimate (log intensity, higher = more binding, comparable within an allelic series)"
same,binding signal,MSX2 [13],"13.4 upbm affinity estimate (log intensity, higher = more binding, comparable within an allelic series)"
same,binding signal,PRRX1 [14],"13.2 upbm affinity estimate (log intensity, higher = more binding, comparable within an allelic series)"
CTGCATTA,binding signal,HOXA7 [8],"9.13 upbm affinity estimate (log intensity, higher = more binding, comparable within an allelic series)"
same,binding signal,HOXA2 [2],"9.52 upbm affinity estimate (log intensity, higher = more binding, comparable within an allelic series)"
same,binding signal,HOXA2 [4],"11.7 upbm affinity estimate (log intensity, higher = more binding, comparable within an allelic series)"
same,binding signal,HOXA7 [10],"8.56 upbm affinity estimate (log intensity, higher = more binding, comparable within an allelic series)"
CCCCCAGC,binding signal,VENTX [7],"7.89 upbm affinity estimate (log intensity, higher = more binding, comparable within an allelic series)"
same,binding signal,HOXA7 [8],"8.08 upbm affinity estimate (log intensity, higher = more binding, comparable within an allelic series)"
same,binding signal,VENTX [9],"7.96 upbm affinity estimate (log intensity, higher = more binding, comparable within an allelic series)"
same,binding signal,VAX1 [15],"7.15 upbm affinity estimate (log intensity, higher = more binding, comparable within an allelic series)"
same,binding signal,HOXA7 [10],"8.17 upbm affinity estimate (log intensity, higher = more binding, comparable within an allelic series)"
same,binding signal,VAX1 [16],"6.96 upbm affinity estimate (log intensity, higher = more binding, comparable within an allelic series)"
AAGCTGGC,binding signal,HOXA7 [8],"8.32 upbm affinity estimate (log intensity, higher = more binding, comparable within an allelic series)"
same,binding signal,HOXA7 [10],"8.3 upbm affinity estimate (log intensity, higher = more binding, comparable within an allelic series)"
GCAATTAC,binding signal,HOXA7 [8],"11.2 upbm affinity estimate (log intensity, higher = more binding, comparable within an allelic series)"
same,binding signal,HOXB6,"9.75 upbm affinity estimate (log intensity, higher = more binding, comparable within an allelic series)"
same,binding signal,MSX2 [12],"13.7 upbm affinity estimate (log intensity, higher = more binding, comparable within an allelic series)"
same,binding signal,MSX2 [13],"13.4 upbm affinity estimate (log intensity, higher = more binding, comparable within an allelic series)"
same,binding signal,HOXA7 [10],"8.74 upbm affinity estimate (log intensity, higher = more binding, comparable within an allelic series)"
CCGAGACC,binding signal,HOXA4 [1],"9.83 upbm affinity estimate (log intensity, higher = more binding, comparable within an allelic series)"
same,binding signal,HOXA4 [3],"9.77 upbm affinity estimate (log intensity, higher = more binding, comparable within an allelic series)"
same,binding signal,HOXA4 [5],"9.83 upbm affinity estimate (log intensity, higher = more binding, comparable within an allelic series)"
same,binding signal,HOXA4 [6],"9.94 upbm affinity estimate (log intensity, higher = more binding, comparable within an allelic series)"
GCCCCCCA,binding signal,HOXA4 [1],"9.56 upbm affinity estimate (log intensity, higher = more binding, comparable within an allelic series)"
same,binding signal,HOXB6,"8.7 upbm affinity estimate (log intensity, higher = more binding, comparable within an allelic series)"
same,binding signal,HOXA4 [3],"9.68 upbm affinity estimate (log intensity, higher = more binding, comparable within an allelic series)"
same,binding signal,HOXA4 [5],"9.71 upbm affinity estimate (log intensity, higher = more binding, comparable within an allelic series)"
same,binding signal,HOXA4 [6],"9.58 upbm affinity estimate (log intensity, higher = more binding, comparable within an allelic series)"
CGATTATC,binding signal,VENTX [7],"10.6 upbm affinity estimate (log intensity, higher = more binding, comparable within an allelic series)"
same,binding signal,VENTX [9],"10.6 upbm affinity estimate (log intensity, higher = more binding, comparable within an allelic series)"
GCCAGCCC,binding signal,VAX1 [15],"7.2 upbm affinity estimate (log intensity, higher = more binding, comparable within an allelic series)"
same,binding signal,VAX1 [16],"7.16 upbm affinity estimate (log intensity, higher = more binding, comparable within an allelic series)"
CCGCCCCC,binding signal,VENTX [7],"8.05 upbm affinity estimate (log intensity, higher = more binding, comparable within an allelic series)"
same,binding signal,PRRX1 [11],"9.06 upbm affinity estimate (log intensity, higher = more binding, comparable within an allelic series)"
same,binding signal,VENTX [9],"7.95 upbm affinity estimate (log intensity, higher = more binding, comparable within an allelic series)"
same,binding signal,HOXB6,"8.84 upbm affinity estimate (log intensity, higher = more binding, comparable within an allelic series)"
same,binding signal,HOXA2 [2],"6.99 upbm affinity estimate (log intensity, higher = more binding, comparable within an allelic series)"
same,binding signal,HOXA2 [4],"9.92 upbm affinity estimate (log intensity, higher = more binding, comparable within an allelic series)"
same,binding signal,PRRX1 [14],"8.75 upbm affinity estimate (log intensity, higher = more binding, comparable within an allelic series)"
CCAGGACC,binding signal,VENTX [7],"8.04 upbm affinity estimate (log intensity, higher = more binding, comparable within an allelic series)"
same,binding signal,VENTX [9],"8.14 upbm affinity estimate (log intensity, higher = more binding, comparable within an allelic series)"
TCCCCCCA,binding signal,HOXA4 [1],"9.6 upbm affinity estimate (log intensity, higher = more binding, comparable within an allelic series)"
same,binding signal,HOXA2 [2],"7.32 upbm affinity estimate (log intensity, higher = more binding, comparable within an allelic series)"
same,binding signal,HOXA4 [3],"9.7 upbm affinity estimate (log intensity, higher = more binding, comparable within an allelic series)"
same,binding signal,HOXA2 [4],"10.4 upbm affinity estimate (log intensity, higher = more binding, comparable within an allelic series)"
same,binding signal,HOXA4 [5],"9.81 upbm affinity estimate (log intensity, higher = more binding, comparable within an allelic series)"
same,binding signal,HOXA4 [6],"9.56 upbm affinity estimate (log intensity, higher = more binding, comparable within an allelic series)"
CGGGCCCG,binding signal,HOXA7 [8],"8.8 upbm affinity estimate (log intensity, higher = more binding, comparable within an allelic series)"
same,binding signal,PAX4,"9.41 upbm affinity estimate (log intensity, higher = more binding, comparable within an allelic series)"
same,binding signal,HOXA7 [10],"8.26 upbm affinity estimate (log intensity, higher = more binding, comparable within an allelic series)"
CAGCCAGG,binding signal,VENTX [7],"8.2 upbm affinity estimate (log intensity, higher = more binding, comparable within an allelic series)"
same,binding signal,VENTX [9],"8.16 upbm affinity estimate (log intensity, higher = more binding, comparable within an allelic series)"
